Each structure is given as a SMILES string. The panel holds about 83,000 compounds, 20% with a hit somewhere; the sample as a whole holds those more often.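 The test compound was applied at a single concentration to cells in 96-well plates for 48 hours, and percent growth was recorded.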 Active and inactive are the calls of the source. The calls were made as follows: active = growth percent below 10; inactive = the rest.

The experiment relates to HL-60(TB) leukemia. Kind of experiment: NCI-60 one-dose screen, 48 h (100 = growth as untreated, 0 = no growth, -100 = all killed). The conditions noted are these: 10 µM unless noted.
For `C=C(CN1CC=CCC1)[C@@H]1CC[C@]2(COC(C)=O)CC[C@]3(C)[C@H](CC[C@@H]4[C@@]5(C)CC[C@H](O)C(C)(C)[C@@H]5CC[C@]43C)[C@@H]12`, the growth was 102% (inactive).
To `C[C@]12C[C@H](O)[C@H]3[C@@H](CCC4=CC(=O)CC[C@@]43C)[C@@H]1CC[C@@H]2C(=O)CO` belongs 81.8% (inactive).
To `CCCCCC(C)c1ccc(O)c(C)c1` (stereo not given) belongs 91.4% (inactive); to `COc1ccc(/C=C(/c2ccccc2)[N+](=O)[O-])cc1`, -28.6% (active).
The same measure for `O=c1cc(-c2ccccc2)oc2c1ccc1ccccc12`: 106% (inactive); for `CCN(CC)c1ccc(C(=N)c2ccc(N(C)C)cc2)cc1`: 11.1% (inactive); for `CN1CCN(c2nc3scc(-c4ccccc4)c3c(=O)[nH]2)CC1`: 90.8% (inactive).
As to `CCCCCCCCCCCCCCCCNc1ccccc1`, the growth was 8.47% (active).
Consider `CC(C)N(CCNc1nc(C(Cl)(Cl)Cl)nc2cc(Cl)ccc12)C(C)C`, for which the growth is -0.349% (active).
As to `C[C@H]1[C@H](C)CC[C@]2(C(=O)O)CC[C@]3(C)C(=CC[C@@H]4[C@@]5(C)C[C@@H](Cc6cn([C@@H]7O[C@H](CO)[C@@H](O)[C@H](O)[C@H]7O)nn6)[C@H](O)C(C)(C)[C@@H]5CC[C@]43C)[C@H]12`, the growth is 91% (inactive).
With `O=C(NCC(c1ccsc1)N1CCCCCC1)c1ccc(C(F)(F)F)cc1` (stereo not given), the growth was 97.5% (inactive).
As to `CC1(C)CC[C@]2(C(=O)O)CC[C@]3(C)[C@H](CC[C@@H]4[C@@]5(C)CCC(=O)C(C)(C)[C@@H]5CC[C@]43C)[C@H]2[C@H]1OC(=O)C(F)(F)F`, the growth was -23.4% [100 µM] (active).
To `Cn1c(-c2c(N)n(Cc3cccnc3)c3nc(C#N)c(C#N)nc23)nc2ccccc21` belongs 50.3% (inactive); to `NC(=S)N/N=C\c1nccc2c(C(F)(F)C(F)(F)C(F)(F)F)cccc12`, -49.4% (active).
With `COc1ccc(-c2nc(SCCC(C)C)nc(N/N=C\c3cccc(Cl)c3)c2C#N)cc1`, the growth is 82% (inactive).
In the case of `O=C1Nc2c(ccc(Cl)c2Cl)/C1=C/c1ccc(O)cc1`, the growth is 76.9% (inactive).
To `C[C@]12CCc3nc(Nc4ccccc4)sc3C1=CC[C@@H]1[C@@H]2CC[C@]2(C)/C(=N/NC(N)=S)CC[C@@H]12` belongs 49% (inactive).
With `CC(=O)Nc1ccc(C(=O)COc2ccc(/C=C3\CCc4ccccc4C3=O)cc2)cc1`, the growth was 102% (inactive).
To `CCCCNc1cc(-c2cn[nH]c2-c2cc(C)cc(OC)c2)nc(-c2cccnc2)n1` belongs 105% (inactive); to `CCC1C(=O)COC1=O` (stereo not given), 96.9% (inactive).
For the compound `CCn1c(C)nc([N+](=O)[O-])c1Sc1nc(N)nc2nc[nH]c12`, the growth is 50.9% (inactive).
As to `CCN1CCN(c2cc(C(=O)Nc3cccc(Nc4ccc5c(OC)cccc5n4)c3)cc(C(F)(F)F)c2)CC1`, the growth was 62.6% (inactive).
The same measure for `CCN(CC)CCCC(Nc1c2ccc(Cl)cc2nc2ccc(OC)cc12)c1ccc(Cl)cc1` (stereo not given): -16.2% (active).
To `N#CC1=C(N)Oc2c(sc3c(Br)cccc23)C1c1ccc(Br)cc1` (stereo not given) belongs 6.12% (active); to `CCN(CC)c1ccc(-c2cc(-c3cc(OC)c(OC)c(OC)c3)nc(N3CCOCC3)c2C#N)cc1`, -43.4% (active).
The same measure for `CCNC(=O)Nc1nc2ccc(Oc3ccnc(C(=O)NC)c3)cc2s1`: 94.7% (inactive); for `Cc1ccccc1NC(=O)N/C(N)=N/c1nc(-c2cccc([N+](=O)[O-])c2)cs1`: 6.06% (active).
Consider `O=C(Nc1cccc2c1C(=O)c1cccc(Nc3cccc4c3C(=O)c3cccc(NC(=O)c5ccccc5)c3C4=O)c1C2=O)c1ccccc1`, for which the growth is 118% (inactive).
To `C#CCOC(=O)Nc1ccccc1` belongs 99.7% (inactive); to `C/C(=N\O)c1ccccn1`, 112% (inactive); to `O=C(Nc1ccccc1O)c1ccc(-c2ccc(Cl)cc2Cl)o1`, 83.7% (inactive).
On to `CCOC(=O)/C=C\C(=O)NC(N)=O`, for which the growth is 74.9% (inactive).
To `Cc1ccc(C(SCC(N)C(=O)O)(c2ccc(C)cc2)c2ccc(C)cc2)cc1` (stereo not given) belongs -17% (active); to `C[C@@H](C[C@H](CC1CC1)c1ccccc1)c1ccc2ccccc2c1`, 107% (inactive); to `CCOC(=O)c1c[nH]n2c(=S)ncnc12`, 91.2% (inactive).
Take `COc1cc(NC(=O)Nc2cnc(Nc3ccc(N4CCOCC4)cc3)nc2Oc2ccc(F)cc2)cc(OC)c1`: the growth was 65.4% (inactive).
To `COc1ccc(Cl)cc1NC(=O)c1c(NC(=O)C(F)(F)C(F)(F)F)sc2c1CCCCC2` belongs 12.4% (inactive).
For `C/C(=N\Nc1nc2ccccc2s1)c1ccncn1`, the growth was -19.9% (active).
Consider `Cn1cc(-c2csc(-c3c[nH]c4ccc(F)cc34)n2)c2cccnc21`, for which the growth was 24.5% (inactive).
Take `Cc1ccc(-n2nc3c(c(C#N)c2=O)CC(c2ccccc2[N+](=O)[O-])C([N+](=O)[O-])=C3O)cc1` (stereo not given): the growth was 91.6% (inactive).

(Values after PubChem BioAssay (NCI).)
